Results: PubChem BioAssay (EPA / NIEHS)
Activity calls are given as the source filed them. The calls were made as follows: active = hit-call score of the fitted dose curve at least 0.9, where 1 is the maximum; inactive = score below 0.9.

read-out: Interleukin-1 alpha (IL1a), IL1A (gene 3552); experiment: BSK_KF3CT_IL1a: BioMAP Diversity Plus: KF3CT Assay for Interleukin-1 alpha (IL1a) Biomarker Activity (AID 2283070); conditions: primary human keratinocytes with fibroblasts; actives raise or lower the signal
Procedure, shortened: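 Primary human keratinocyte plus foreskin fibroblast co-culture, dosed and measured at 24 h in 96-well plates. IL-1a level quantified by ELISA; bidirectional fit relative to DMSO.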

How did the outcome turn out when O=C(O)C(Cl)(Cl)Cl was run?
The outcome was “inactive”.

Which AC50 does the source give for Oc1cccc2cccnc12 here?
Its AC50 is 2.13 µM (active).

How did the outcome turn out when CC(=O)OC(c1ccccc1)C(Cl)(Cl)Cl (centres undefined) was run?
Its outcome is “inactive”.

C[C@]12CCC(=O)C[C@@H]1CC[C@@H]1[C@@H]2CC[C@]2(C)[C@@H](O)CC[C@@H]12 was tested. Which outcome did it give?
The outcome was “inactive”.

For COP(=S)(OC)Oc1ccc(Sc2ccc(OP(=S)(OC)OC)cc2)cc1, which outcome is on record?
The outcome was “inactive”.

C(=NC1CCCCC1)=NC1CCCCC1 was tested. Which AC50 did it give?
The AC50 was 17.2 µM (active).

Which outcome does the source give for COc1cc(OC)nc(NC(=O)NS(=O)(=O)c2ncccc2C(=O)N(C)C)n1 here?
Its outcome is “inactive”.

Which outcome does the source give for CC12CC1(C)C(=O)N(c1cc(Cl)cc(Cl)c1)C2=O (centres undefined) here?
Its outcome is “inactive”.

Which outcome does the source give for COC(=O)c1sccc1S(=O)(=O)NC(=O)Nc1nc(C)nc(OC)n1 here?
Its outcome is “inactive”.

With C=C(C)C(=O)[O][Sn]([CH2]CCC)([CH2]CCC)[CH2]CCC as the compound, how does the AC50 read?
Its AC50 is 0.148 µM (active).

CC(C)(C)c1cc(O)ccc1O was tested. Which AC50 did it give?
Its AC50 is 28.3 µM (active).

For CC(C)(c1ccccc1)c1ccc(O)c(C(C)(C)c2ccccc2)c1, which AC50 is on record?
The AC50 was 4.02 µM (active).

CCCCCCCCc1ccc(O)cc1 was tested. Which AC50 did it give?
Its AC50 is 25 µM (active).

With O=C(Nc1ccc2[nH]ccc2c1)c1cc2cc(F)ccc2n1Cc1cccc(F)c1 as the compound, how does the AC50 read?
The AC50 was 6.68 µM (active).

Which AC50 does the source give for O=C(OC1CCCCC1)c1ccccc1C(=O)OC1CCCCC1 here?
The AC50 was 15.3 µM (active).

With C=CC(=O)OCCCCCC(C)C as the compound, how does the outcome read?
The outcome was “inactive”.

CC(C)(C)CC(C)(C)c1ccc(O)cc1 was tested. Which AC50 did it give?
The AC50 was 7.85 µM (active).

Which AC50 does the source give for CCNc1nc(NC(C)(C)C)nc(SC)n1 here?
The AC50 was 20 µM (active).

Which AC50 does the source give for CC(=O)[O][Hg][c]1ccccc1 here?
Its AC50 is 0.707 µM (active).

Which outcome does the source give for Nc1cccc2ccccc12 here?
The outcome was “inactive”.

With ClCC(Cl)CCl as the compound, how does the outcome read?
The outcome was “inactive”.

For CCOP(=S)(OCC)Oc1nc(Cl)c(Cl)cc1Cl, which outcome is on record?
Its outcome is “inactive”.

Which outcome does the source give for CCOP(=S)(OCC)SCSP(=S)(OCC)OCC here?
Its outcome is “inactive”.

CCOP(=S)(OCC)SCCS(=O)(=O)CC was tested. Which outcome did it give?
The outcome was “inactive”.

With CCOP(=S)(OCC)Oc1ccc(S(C)=O)cc1 (centres undefined) as the compound, how does the outcome read?
Its outcome is “inactive”.

For COC[C@H](C)N(C(=O)CCl)c1c(C)csc1C, which outcome is on record?
Its outcome is “inactive”.

For ClC(Cl)=C(Cl)C(Cl)=C(Cl)Cl, which AC50 is on record?
Its AC50 is 20 µM (active).

COC(=O)Cc1ccccc1 was tested. Which outcome did it give?
The outcome was “inactive”.

With O=[N+]([O-])c1ccc(O)c([N+](=O)[O-])c1 as the compound, how does the outcome read?
Its outcome is “inactive”.

Nc1ncc([N+](=O)[O-])s1 was tested. Which outcome did it give?
Its outcome is “inactive”.

NC(=S)Nc1ccccc1 was tested. Which outcome did it give?
Its outcome is “inactive”.

CCC(C)(C)c1ccc(O)c(C(C)(C)CC)c1 was tested. Which AC50 did it give?
The AC50 was 9.89 µM (active).

With O=C(O)CCC(F)(C(F)(F)F)C(F)(F)F as the compound, how does the outcome read?
Its outcome is “inactive”.

With CCCCC(CC)CO[N+](=O)[O-] (centres undefined) as the compound, how does the outcome read?
Its outcome is “inactive”.
